Assay in all cases: DAPPL (digital affinity profiling via proximity ligation, sequencing); 10 mM Tris-HCl pH 7.5, 50 mM NaCl, 1 mM DTT, 4% glycerol, room temperature, 30 min; GST-TFs on glutathione beads, 16-mer random dsDNA library, 0.1% formaldehyde crosslink after washing; high values mean tight binding
Experiment [1] deals with T1, FEV (Homo sapiens, UniProt Q99581 1-238).
T1 sequence: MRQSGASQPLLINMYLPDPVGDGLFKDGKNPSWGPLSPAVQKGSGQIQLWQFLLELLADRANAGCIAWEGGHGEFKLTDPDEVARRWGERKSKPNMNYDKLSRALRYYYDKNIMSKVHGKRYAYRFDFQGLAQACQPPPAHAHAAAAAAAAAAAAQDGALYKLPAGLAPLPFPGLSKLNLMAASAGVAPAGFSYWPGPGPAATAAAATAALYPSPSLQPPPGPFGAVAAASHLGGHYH
The settings on record: protein: recombinant; tags: N-terminal GST; dsDNA, one strand shown. In a few lines:
(§1)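 Human transcription factors carrying a GST fusion were produced in yeast, bound to glutathione beads, tagged with DNA barcodes and pooled together with a tag-only sample. Each pool was held with 200 nmole of a random double-stranded 16-mer DNA library in Tris/NaCl/DTT/glycerol buffer for 30 min at room temperature, then washed, crosslinked in 0.1% formaldehyde, proximity-ligated with BsaI/T4 ligase (1 h, 37 °C), PCR-amplified and sequenced on an Illumina NextSeq500. Binding signal is the read frequency of each hexamer for a given factor divided by its frequency in the tag-only sample.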

For experiment [2], the target named is ETV5 (Homo sapiens, UniProt P41161 1-510). The settings on record: protein: recombinant; tags: N-terminal GST; dsDNA, one strand shown. In a few lines: as §1
Chain of ETV5 (P41161 whole entry): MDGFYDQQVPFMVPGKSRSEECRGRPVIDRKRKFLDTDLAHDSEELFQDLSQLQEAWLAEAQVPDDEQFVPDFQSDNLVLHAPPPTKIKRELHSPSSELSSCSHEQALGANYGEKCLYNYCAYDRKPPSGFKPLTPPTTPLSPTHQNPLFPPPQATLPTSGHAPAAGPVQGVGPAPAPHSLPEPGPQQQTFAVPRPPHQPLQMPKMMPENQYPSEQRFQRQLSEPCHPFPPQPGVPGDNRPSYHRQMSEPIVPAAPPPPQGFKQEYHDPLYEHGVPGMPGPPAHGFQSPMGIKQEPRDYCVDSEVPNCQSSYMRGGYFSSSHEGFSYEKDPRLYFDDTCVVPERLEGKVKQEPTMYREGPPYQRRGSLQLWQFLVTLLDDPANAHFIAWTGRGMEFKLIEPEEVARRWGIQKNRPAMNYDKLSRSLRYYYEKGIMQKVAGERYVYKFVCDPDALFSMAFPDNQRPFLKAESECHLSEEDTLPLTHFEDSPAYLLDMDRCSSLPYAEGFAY
The target of experiment [3] is HSF1 (Homo sapiens, UniProt Q00613 1-529). The settings on record: protein: recombinant; tags: N-terminal GST; chain copies: 3; dsDNA, one strand shown. In a few lines:
as §1

Experiment [4] addresses T2, SPIC (Homo sapiens, UniProt Q8N5J4 1-248).
T2 sequence: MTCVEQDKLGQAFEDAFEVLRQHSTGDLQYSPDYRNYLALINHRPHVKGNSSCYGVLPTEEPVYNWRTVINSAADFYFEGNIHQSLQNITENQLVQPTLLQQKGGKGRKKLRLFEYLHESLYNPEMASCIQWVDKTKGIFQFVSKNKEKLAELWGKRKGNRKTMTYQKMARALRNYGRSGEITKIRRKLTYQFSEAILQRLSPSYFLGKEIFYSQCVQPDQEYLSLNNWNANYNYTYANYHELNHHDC
The note with it: protein: recombinant; tags: N-terminal GST; dsDNA, one strand shown. In short, it runs like this:
as §1

The target of experiment [5] is ELF4 (Homo sapiens, UniProt Q99607 1-663). The note with it: protein: recombinant; tags: N-terminal GST; dsDNA, one strand shown. In a few lines:
as §1

For experiment [6], the target named is T3, ELK4 (Homo sapiens, UniProt P28324-2 1-405).
T3 sequence: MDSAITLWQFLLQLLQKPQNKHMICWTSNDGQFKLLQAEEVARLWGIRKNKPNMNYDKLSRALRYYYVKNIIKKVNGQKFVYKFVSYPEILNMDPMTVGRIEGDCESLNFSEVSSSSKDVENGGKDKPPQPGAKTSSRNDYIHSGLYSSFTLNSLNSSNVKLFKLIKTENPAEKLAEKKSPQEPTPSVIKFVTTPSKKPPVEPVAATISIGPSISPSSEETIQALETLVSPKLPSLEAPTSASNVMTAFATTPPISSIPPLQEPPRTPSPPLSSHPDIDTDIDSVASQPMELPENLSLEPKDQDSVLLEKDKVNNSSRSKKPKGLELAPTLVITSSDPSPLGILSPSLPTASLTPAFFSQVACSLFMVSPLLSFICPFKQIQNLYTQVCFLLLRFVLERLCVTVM
The note with it: protein: recombinant; tags: N-terminal GST; dsDNA, one strand shown. In short, it runs like this: as §1

The target in experiment [7] is T4, ETV2 (Homo sapiens, UniProt O00321 1-342).
T4 sequence: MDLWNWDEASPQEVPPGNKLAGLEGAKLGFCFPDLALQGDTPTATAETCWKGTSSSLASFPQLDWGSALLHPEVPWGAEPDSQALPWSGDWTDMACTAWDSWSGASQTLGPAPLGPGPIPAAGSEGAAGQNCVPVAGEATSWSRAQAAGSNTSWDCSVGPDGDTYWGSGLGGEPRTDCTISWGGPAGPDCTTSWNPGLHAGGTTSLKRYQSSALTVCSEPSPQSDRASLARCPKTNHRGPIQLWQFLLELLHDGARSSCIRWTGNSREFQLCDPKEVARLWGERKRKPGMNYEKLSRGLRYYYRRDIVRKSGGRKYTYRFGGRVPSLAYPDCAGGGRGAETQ
The settings on record: protein: recombinant; tags: N-terminal GST; dsDNA, one strand shown. In a few lines: as §1

The target in experiment [8] is T5, ELF3 (Homo sapiens, UniProt P78545 1-371).
T5 sequence: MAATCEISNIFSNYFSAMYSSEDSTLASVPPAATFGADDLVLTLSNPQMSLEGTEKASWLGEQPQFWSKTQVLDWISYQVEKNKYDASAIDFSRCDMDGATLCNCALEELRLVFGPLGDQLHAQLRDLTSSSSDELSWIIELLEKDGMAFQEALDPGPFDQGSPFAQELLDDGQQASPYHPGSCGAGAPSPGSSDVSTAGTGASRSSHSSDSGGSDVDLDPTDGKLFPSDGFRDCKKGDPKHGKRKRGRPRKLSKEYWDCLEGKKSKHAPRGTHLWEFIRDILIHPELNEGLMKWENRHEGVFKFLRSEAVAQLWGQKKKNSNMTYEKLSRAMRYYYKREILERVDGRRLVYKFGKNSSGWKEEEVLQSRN
The note with it: protein: recombinant; tags: N-terminal GST; dsDNA, one strand shown. In short, it runs like this:
as §1

Experiment [9] has as its target CRX (Homo sapiens, UniProt O43186 1-299). The note with it: protein: recombinant; tags: N-terminal GST; dsDNA, one strand shown. In a few lines: as §1
Experiment [10] addresses ETV1 (Homo sapiens, UniProt P50549 1-477). The note with it: protein: recombinant; tags: N-terminal GST; dsDNA, one strand shown. In a few lines: as §1
Experiment [11] deals with T6, ERF (Homo sapiens, UniProt P50548 1-548).
T6 sequence: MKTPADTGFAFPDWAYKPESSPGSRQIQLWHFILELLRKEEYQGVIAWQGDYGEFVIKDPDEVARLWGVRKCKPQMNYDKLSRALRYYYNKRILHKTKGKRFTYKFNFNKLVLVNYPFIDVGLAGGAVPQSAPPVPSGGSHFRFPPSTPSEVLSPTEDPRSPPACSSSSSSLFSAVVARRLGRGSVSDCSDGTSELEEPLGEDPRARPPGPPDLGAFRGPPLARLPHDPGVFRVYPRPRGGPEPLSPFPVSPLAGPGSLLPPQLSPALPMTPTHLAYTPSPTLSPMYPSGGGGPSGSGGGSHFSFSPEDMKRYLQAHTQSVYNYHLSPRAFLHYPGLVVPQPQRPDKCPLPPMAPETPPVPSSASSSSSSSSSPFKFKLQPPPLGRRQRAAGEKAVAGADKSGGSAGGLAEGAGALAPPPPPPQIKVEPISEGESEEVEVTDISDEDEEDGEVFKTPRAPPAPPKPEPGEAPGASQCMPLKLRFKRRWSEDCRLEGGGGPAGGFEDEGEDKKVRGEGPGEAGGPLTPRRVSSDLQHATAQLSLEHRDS
The note with it: protein: recombinant; tags: N-terminal GST; dsDNA, one strand shown. In short, it runs like this: as §1

Experiment [12] concerns the target T7, ETV3L (Homo sapiens, UniProt Q6ZN32 1-361).
T7 sequence: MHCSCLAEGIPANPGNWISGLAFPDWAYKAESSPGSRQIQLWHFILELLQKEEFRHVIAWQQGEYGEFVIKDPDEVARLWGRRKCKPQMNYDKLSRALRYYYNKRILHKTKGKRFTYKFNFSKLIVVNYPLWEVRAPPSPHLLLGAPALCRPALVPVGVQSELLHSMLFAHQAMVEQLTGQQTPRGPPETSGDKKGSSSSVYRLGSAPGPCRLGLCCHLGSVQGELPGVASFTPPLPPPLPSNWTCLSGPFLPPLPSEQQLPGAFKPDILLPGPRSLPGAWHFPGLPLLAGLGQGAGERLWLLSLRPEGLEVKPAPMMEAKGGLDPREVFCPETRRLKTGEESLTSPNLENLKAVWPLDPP
The note with it: protein: recombinant; tags: N-terminal GST; dsDNA, one strand shown. In short, it runs like this:
as §1

Experiment [13] concerns the target T8, ETS2 (Homo sapiens, UniProt P15036 1-469).
T8 sequence: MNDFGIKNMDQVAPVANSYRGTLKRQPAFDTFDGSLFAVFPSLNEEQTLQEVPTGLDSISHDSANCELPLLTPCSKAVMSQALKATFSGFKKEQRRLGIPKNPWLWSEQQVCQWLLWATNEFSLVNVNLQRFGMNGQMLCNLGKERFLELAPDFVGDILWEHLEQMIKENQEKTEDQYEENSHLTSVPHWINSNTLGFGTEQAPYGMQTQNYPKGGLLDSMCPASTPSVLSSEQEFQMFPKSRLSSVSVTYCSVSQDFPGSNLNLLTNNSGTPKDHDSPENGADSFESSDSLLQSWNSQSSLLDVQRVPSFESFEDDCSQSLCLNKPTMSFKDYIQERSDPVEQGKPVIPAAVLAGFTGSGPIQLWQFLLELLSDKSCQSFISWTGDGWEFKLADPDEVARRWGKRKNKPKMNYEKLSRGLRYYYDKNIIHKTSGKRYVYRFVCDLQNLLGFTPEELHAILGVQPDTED
The note with it: protein: recombinant; tags: N-terminal GST; dsDNA, one strand shown. In short, it runs like this: as §1

Experiment [14] addresses T9, SPDEF (Homo sapiens, UniProt O95238 1-335).
T9 sequence: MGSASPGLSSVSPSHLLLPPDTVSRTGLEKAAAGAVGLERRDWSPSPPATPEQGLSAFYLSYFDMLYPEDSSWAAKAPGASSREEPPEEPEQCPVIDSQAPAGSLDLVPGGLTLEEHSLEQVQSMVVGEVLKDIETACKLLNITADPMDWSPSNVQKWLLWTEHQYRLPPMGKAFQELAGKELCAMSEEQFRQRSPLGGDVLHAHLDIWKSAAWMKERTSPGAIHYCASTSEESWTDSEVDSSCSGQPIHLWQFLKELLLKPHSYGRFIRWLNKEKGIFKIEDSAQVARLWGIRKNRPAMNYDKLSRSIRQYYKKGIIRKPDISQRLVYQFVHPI
The note with it: protein: recombinant; tags: N-terminal GST; dsDNA, one strand shown. In short, it runs like this:
as §1

For experiment [15], the target named is T10, ETV7 (Homo sapiens, UniProt Q9Y603 1-341).
T10 sequence: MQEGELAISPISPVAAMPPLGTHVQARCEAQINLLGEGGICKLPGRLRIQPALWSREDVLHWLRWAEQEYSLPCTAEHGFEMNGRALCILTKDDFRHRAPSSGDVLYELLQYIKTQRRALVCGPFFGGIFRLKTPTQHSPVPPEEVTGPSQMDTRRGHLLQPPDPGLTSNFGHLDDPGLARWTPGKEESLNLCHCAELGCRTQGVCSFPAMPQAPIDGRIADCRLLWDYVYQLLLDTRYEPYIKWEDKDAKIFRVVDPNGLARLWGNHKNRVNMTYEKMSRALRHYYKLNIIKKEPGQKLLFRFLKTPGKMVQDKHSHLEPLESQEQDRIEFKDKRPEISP
The settings on record: protein: recombinant; tags: N-terminal GST; dsDNA, one strand shown. In short, it runs like this: as §1

The target of experiment [16] is T11, ELF5 (Homo sapiens, UniProt Q9UKW6-2 1-255).
T11 sequence: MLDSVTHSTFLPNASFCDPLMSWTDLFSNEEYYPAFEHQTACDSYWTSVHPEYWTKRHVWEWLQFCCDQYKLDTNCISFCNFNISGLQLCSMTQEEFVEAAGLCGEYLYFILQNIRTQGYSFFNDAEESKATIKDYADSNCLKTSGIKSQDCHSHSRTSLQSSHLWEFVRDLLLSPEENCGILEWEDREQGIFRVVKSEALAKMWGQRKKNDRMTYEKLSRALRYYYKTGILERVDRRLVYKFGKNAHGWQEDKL
The note with it: protein: recombinant; tags: N-terminal GST; dsDNA, one strand shown. In a few lines:
as §1

Experiment [17] addresses T12, ETV3 (Homo sapiens, UniProt P41162-2 1-143).
T12 sequence: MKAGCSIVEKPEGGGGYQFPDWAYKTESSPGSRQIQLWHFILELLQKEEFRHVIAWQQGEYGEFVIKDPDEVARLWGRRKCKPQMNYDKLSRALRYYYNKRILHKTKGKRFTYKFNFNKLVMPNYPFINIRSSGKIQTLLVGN
The note with it: protein: recombinant; tags: N-terminal GST; dsDNA, one strand shown. In a few lines:
as §1

The target in experiment [18] is ETV6 (Homo sapiens, UniProt P41212 1-452). The note with it: protein: recombinant; tags: N-terminal GST; dsDNA, one strand shown. In short, it runs like this:
as §1

Chain of HSF1 (Q00613 whole entry): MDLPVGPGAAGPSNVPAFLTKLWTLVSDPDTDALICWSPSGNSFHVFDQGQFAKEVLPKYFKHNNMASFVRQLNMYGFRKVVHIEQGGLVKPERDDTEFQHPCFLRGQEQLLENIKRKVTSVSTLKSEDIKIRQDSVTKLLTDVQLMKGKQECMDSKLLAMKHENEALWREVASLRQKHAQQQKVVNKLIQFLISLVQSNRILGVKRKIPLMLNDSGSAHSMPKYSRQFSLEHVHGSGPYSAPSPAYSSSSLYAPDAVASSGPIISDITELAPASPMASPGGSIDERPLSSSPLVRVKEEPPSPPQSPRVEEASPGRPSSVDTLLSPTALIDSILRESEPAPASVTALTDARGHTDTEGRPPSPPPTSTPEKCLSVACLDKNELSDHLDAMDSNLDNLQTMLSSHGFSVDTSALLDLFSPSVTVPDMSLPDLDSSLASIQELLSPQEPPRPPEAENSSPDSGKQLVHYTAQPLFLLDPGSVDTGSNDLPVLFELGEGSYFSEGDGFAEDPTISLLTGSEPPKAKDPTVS
Chain of CRX (O43186 whole entry): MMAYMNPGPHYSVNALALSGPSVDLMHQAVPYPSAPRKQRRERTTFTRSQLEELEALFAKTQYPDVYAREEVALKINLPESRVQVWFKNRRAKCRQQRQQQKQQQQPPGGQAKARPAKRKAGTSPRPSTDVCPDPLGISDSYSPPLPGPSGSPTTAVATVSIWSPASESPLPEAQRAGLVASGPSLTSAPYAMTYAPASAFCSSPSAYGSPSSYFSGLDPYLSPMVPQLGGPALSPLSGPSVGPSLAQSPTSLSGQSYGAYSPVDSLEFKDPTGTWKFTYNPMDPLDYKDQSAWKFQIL
Chain of ELF4 (Q99607 whole entry): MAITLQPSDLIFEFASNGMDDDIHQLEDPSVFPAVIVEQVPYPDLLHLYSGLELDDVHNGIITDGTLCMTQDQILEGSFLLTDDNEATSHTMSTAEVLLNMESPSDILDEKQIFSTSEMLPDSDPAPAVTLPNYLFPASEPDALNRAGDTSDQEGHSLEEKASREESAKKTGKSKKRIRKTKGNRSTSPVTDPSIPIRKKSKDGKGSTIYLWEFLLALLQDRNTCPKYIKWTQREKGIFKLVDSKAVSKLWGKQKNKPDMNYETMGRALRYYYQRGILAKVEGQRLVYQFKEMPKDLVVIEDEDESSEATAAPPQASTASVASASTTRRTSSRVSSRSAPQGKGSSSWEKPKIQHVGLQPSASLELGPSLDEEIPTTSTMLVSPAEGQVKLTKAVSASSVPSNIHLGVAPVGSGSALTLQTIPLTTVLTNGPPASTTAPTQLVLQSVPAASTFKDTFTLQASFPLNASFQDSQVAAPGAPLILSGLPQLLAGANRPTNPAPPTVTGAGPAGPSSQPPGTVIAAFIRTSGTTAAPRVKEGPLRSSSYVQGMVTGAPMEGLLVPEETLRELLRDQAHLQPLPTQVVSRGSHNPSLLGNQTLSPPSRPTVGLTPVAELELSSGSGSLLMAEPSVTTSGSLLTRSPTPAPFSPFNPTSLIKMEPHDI
Chain of ETV1 (P50549 whole entry): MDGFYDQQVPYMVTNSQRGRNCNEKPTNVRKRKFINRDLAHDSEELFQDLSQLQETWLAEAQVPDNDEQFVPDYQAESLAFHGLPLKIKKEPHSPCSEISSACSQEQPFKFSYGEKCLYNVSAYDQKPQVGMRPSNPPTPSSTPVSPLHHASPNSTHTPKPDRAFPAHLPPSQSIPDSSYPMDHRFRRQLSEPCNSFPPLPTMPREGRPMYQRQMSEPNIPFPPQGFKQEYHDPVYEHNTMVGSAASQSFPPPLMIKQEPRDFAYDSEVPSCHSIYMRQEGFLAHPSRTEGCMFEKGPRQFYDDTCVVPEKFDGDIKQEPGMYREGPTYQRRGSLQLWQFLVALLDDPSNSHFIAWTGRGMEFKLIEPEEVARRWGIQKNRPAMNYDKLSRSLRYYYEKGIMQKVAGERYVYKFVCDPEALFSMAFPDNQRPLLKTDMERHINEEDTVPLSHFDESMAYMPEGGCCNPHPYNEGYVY
Chain of ETV6 (P41212 whole entry): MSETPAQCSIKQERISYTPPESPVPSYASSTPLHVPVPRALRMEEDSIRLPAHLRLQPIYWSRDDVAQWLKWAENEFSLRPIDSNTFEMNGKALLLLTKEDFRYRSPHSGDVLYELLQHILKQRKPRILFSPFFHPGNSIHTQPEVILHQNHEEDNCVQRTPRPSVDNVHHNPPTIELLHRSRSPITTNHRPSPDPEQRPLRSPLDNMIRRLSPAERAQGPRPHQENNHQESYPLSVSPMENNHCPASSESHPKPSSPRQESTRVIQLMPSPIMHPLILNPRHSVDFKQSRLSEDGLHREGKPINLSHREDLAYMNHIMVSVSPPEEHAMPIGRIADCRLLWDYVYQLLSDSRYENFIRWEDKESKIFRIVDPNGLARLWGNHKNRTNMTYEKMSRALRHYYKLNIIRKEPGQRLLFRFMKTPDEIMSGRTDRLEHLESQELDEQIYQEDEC

AAACCT: the binding signal in [1] is 1.08 fold enrichment (6-mer frequency, TF over GST control); in experiment [2], 1.13 fold enrichment (6-mer frequency, TF over GST control); in experiment [3] it was 1.15 fold enrichment (6-mer frequency, TF over GST control); in experiment [4], 1.09 fold enrichment (6-mer frequency, TF over GST control); in experiment [5] it was 1.16 fold enrichment (6-mer frequency, TF over GST control); in [6], 1.2 fold enrichment (6-mer frequency, TF over GST control). The binding signal in experiment [7] was 1.19 fold enrichment (6-mer frequency, TF over GST control); in [8], 1.19 fold enrichment (6-mer frequency, TF over GST control); in experiment [9], 1.24 fold enrichment (6-mer frequency, TF over GST control); in experiment [10], 1.15 fold enrichment (6-mer frequency, TF over GST control); in [11], 1.18 fold enrichment (6-mer frequency, TF over GST control); in experiment [12], 1.07 fold enrichment (6-mer frequency, TF over GST control). In addition, the binding signal in experiment [13] was 1.13 fold enrichment (6-mer frequency, TF over GST control); in experiment [14], 1.05 fold enrichment (6-mer frequency, TF over GST control); in experiment [15], 1.16 fold enrichment (6-mer frequency, TF over GST control); in experiment [16], 1.13 fold enrichment (6-mer frequency, TF over GST control); in experiment [17], 1.1 fold enrichment (6-mer frequency, TF over GST control); in [18] it was 1.16 fold enrichment (6-mer frequency, TF over GST control).

The values are drawn from article PMC7862700, “An all-to-all approach to the identification of sequence-specific readers for epigenetic DNA modifications on cytosine”.
